Source: PubChem BioAssay
HT1080 IDH1KD tx: qHTS for induction of synthetic lethality in tumor cells producing 2HG: qHTS for the HT-1080-IDH1KD cell line; HT-1080 IDH1 knockdown viability, ATP luminescence, 48 h; Potency, µM (top dose mostly 46.1 µM), actives largely listed as cytotoxic; 2% of 360,000 active
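Viability of IDH1-knockdown HT-1080 fibrosarcoma cells was assessed by CellTiter-Glo after 48 h at 37 °C with titrated compound; concentration-effect curves were classified by fit quality and response size.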
SW480 rereplic: A quantitative high throughput screen for small molecules that induce DNA re-replication in SW480 colon adenocarcinoma cells; SW480 DNA re-replication, Hoechst DNA content imaging, 48 h; Potency, µM (titrated, usually from 46.1 µM), most hits filed as activators; 1.8% of 340,000 active; AID 624297, 2012; further: nearly all actives have a fitted effect of over 55% in size
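Compounds, transferred as 23 nL by pin tool, were incubated with cells for 48 hr; DNA content per nucleus was then quantified by Hoechst staining and fluorescence plate imaging.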
KB-3-1 cytotox: qHTS assay for MDR1-selective chemotherapeutics: Primary screen using the parental adenocarcinoma cell KB-3-1 | KB-3-1 viability, CellTiter-Glo ATP luminescence, 72 h | Potency, µM (series often up to 46.1 µM), most hits filed as cytotoxic | 1.4% of 400,000 active; further: nearly all actives have a fitted effect of over 60% in size
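Cytotoxicity in the drug-sensitive parental line KB-3-1 was scored as loss of CellTiter-Glo luminescence following 72 h incubation with compound. Values come from curve fitting of normalized concentration-response data.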
KB-V1 cytotox: qHTS assay for MDR1-selective chemotherapeutics: Primary screen using the drug-selected MDR subline cells KB-V1. KB-V1 MDR cells viability, CellTiter-Glo, 72 h. 3.4% of 400,000 active. AID 1347076, 2019. Potency, µM (highest dose often 46.1 µM), most hits filed as cytotoxic; further: nearly all actives have a fitted effect of over 60% in size
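Following 72 h at 37 degrees C with compound, KB-V1 cell viability was read by CellTiter-Glo luminescence, medium being phenol-red-free DMEM plus 10% FBS; concentration-response parameters came from normalized, curve-fitted qHTS data.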
MCF10A rerep: A quantitative high throughput screen for small molecules that induce DNA re-replication in MCF 10a normal breast cells | 2.9% of 350,000 active | Potency, µM (series often up to 46.1 µM), most hits filed as activators | MCF 10A DNA re-replication, Hoechst nuclear intensity, 48 h | AID 624296, 2012; further: nearly all actives have a fitted effect of over 50% in size
HT1080NT lethal: qHTS for induction of synthetic lethality in tumor cells producing 2HG: qHTS for the HT-1080-NT fibrosarcoma cell line; HT-1080-NT fibrosarcoma viability, CellTiter-Glo ATP luminescence, 48 h; Potency, µM (top dose mostly 46.1 µM), hits mostly cytotoxic; 1.6% of 360,000 active; AID 686970, 2013;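 further: NT is the 2HG producing partner of a matched IDH1 knockdown line; nearly all actives have a fitted effect of over 55% in size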
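750 cells/well, RPMI + 5% FBS; 2 h settle, compound pin-transfer, 48 h at 37 degrees C. CellTiter-Glo 10 min RT, luminescence. Normalized to DMSO and media-only wells.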
Of the large screens only hits and unclear results are named; the others gave an inactive call. Most compounds without a hit are left out; they make up all but 7.9% or so of the library. The call rests on the fitted dose curve; in most records, active means well fitted curve in the direction sought with a large enough effect; inconclusive means small, poorly fitted or top-dose-only effect, or another doubt; inactive means no such curve, though single readings can be large; an effect the other way counts as inactive or inconclusive.

O=C(N/N=C/c1ccccc1O)C1SCCCS1	HT1080 IDH1KD tx 16µM, SW480 rereplic inconclusive, KB-3-1 cytotox inconclusive, HT1080NT lethal inconclusive
CCOc1cccc(/C=N/NC(=O)c2cccnc2)c1O	HT1080 IDH1KD tx 5.2µM, KB-V1 cytotox inconclusive, HT1080NT lethal inconclusive
CC(C)Cn1c(N)c(C(=O)COC(=O)c2cc(-c3ccccc3)nc3ccccc23)c(=O)n(C)c1=O	KB-3-1 cytotox inconclusive, KB-V1 cytotox inconclusive
O=C(/C=C/c1ccc(S(=O)(=O)N2CCOCC2)cc1)NC(=S)Nc1ccc(Cl)cc1Cl	SW480 rereplic inconclusive, MCF10A rerep 16µM
COC(=O)c1ccc(C(=O)OC)c(NC(=S)N2CCN(C(=O)C3CCCO3)CC2)c1 (centres undefined)	MCF10A rerep inconclusive
CN1CCN(c2ccc(CNS(=O)(=O)Cc3cccc(C(F)(F)F)c3)cc2)CC1	KB-3-1 cytotox inconclusive, KB-V1 cytotox inconclusive, HT1080NT lethal 18µM
O=C(O)C1=C[C@@H](O)[C@@H](O)[C@H](O)C1	none
CCCCN(C(=O)c1ccc(C#N)cc1)c1c(N)n(CCC)c(=O)[nH]c1=O	KB-3-1 cytotox inconclusive, KB-V1 cytotox inconclusive
O=C(N/N=C\c1ccc(-c2ccc([N+](=O)[O-])cc2)o1)C1COc2ccccc2O1 (centres undefined)	KB-V1 cytotox inconclusive, MCF10A rerep 21µM
COCCNC(=O)c1c(N)n(CCC2=CCCCC2)c2nc3ccccc3nc12	SW480 rereplic 21µM, KB-3-1 cytotox inconclusive, KB-V1 cytotox inconclusive, MCF10A rerep 15µM
COc1ccc(-c2cnnc(N/N=C/c3ccc(-c4ccc([N+](=O)[O-])cc4)o3)n2)cc1	HT1080 IDH1KD tx inconclusive, SW480 rereplic inconclusive, KB-3-1 cytotox 4.61µM, KB-V1 cytotox 18.4µM, MCF10A rerep 1.03µM
COc1ccc(-c2nc(-c3ccccc3OC)no2)cc1OC	KB-3-1 cytotox inconclusive, KB-V1 cytotox 6.5µM, MCF10A rerep inconclusive
CCOC(=O)C1(Cc2ccccc2C(F)(F)F)CCN(C2CCN(C(C)C)CC2)CC1	HT1080 IDH1KD tx 15µM, KB-V1 cytotox inconclusive, MCF10A rerep 18µM, HT1080NT lethal inconclusive
Cc1ccc(NC(=S)Nc2ccccn2)c(C)c1	HT1080NT lethal inconclusive
Cc1ccc(S(=O)(=O)Oc2ccc(N3C(=O)C4C5CCC(C5)C4C3=O)cc2)cc1 (centres undefined)	MCF10A rerep inconclusive
CCCCCn1c(=N)c(S(=O)(=O)c2ccccc2)cc2c(=O)n3ccccc3nc21	KB-V1 cytotox inconclusive (no result: HT1080 IDH1KD tx, SW480 rereplic, MCF10A rerep, HT1080NT lethal)
COc1ccccc1/C=C/C(=O)OCC(=O)NC1CCS(=O)(=O)C1 (centres undefined)	none
O=C(Nc1ccc(-c2nc3ncccc3o2)cc1)c1ccc([N+](=O)[O-])o1	HT1080 IDH1KD tx inconclusive, SW480 rereplic 2.3µM, KB-3-1 cytotox inconclusive, MCF10A rerep 2.9µM, HT1080NT lethal inconclusive
COc1ccccc1N1CCN(C(=O)c2oc3ccc(Br)cc3c2C)CC1	HT1080 IDH1KD tx inconclusive, SW480 rereplic inconclusive, KB-3-1 cytotox 10.3µM, KB-V1 cytotox 13µM, MCF10A rerep 16.4µM, HT1080NT lethal inconclusive
Fc1ccccc1-c1nnc2n1N=C(c1ccc(OC(F)F)c(OCC3CC3)c1)CS2	none (no result: HT1080 IDH1KD tx, HT1080NT lethal)
O=C(/C=C/c1ccccc1Cl)NCc1ccccc1	SW480 rereplic inconclusive
CCN=C1S/C(=C/c2ccc(-c3ccc(Cl)cc3C(=O)O)o2)C(=O)N1CC	SW480 rereplic 11.6µM, MCF10A rerep 6.51µM
CCOC(=O)c1c(C)[nH]c(C(=O)NNC(=O)c2ccccc2)c1C	none
COc1cc2c(cc1OC)/C(=C/c1ccc(Cl)cc1)C(=O)OC2	HT1080 IDH1KD tx inconclusive, SW480 rereplic inconclusive, MCF10A rerep 13µM, HT1080NT lethal inconclusive
Cc1ccc(/C=C2\SC(N3CCCCC3)=NC2=O)cc1	none
O=C(CSc1ncccn1)N1CCN(C(=O)CSc2ncccn2)CC1	none
Cc1ccc(OCC(=O)c2cc(C)n(-c3ccccc3)c2C)c([N+](=O)[O-])n1	KB-3-1 cytotox 8.2µM, KB-V1 cytotox 21µM, MCF10A rerep inconclusive
